Screening data from PubChem BioAssay.
D1 antag: human D1 dopamine receptor antagonism. P21728. HEK293 TREx D1 cells, calcium flux, dopamine EC80; active compounds read low. activity change, negative = inhibition, % at 10 µM. 360,000 tested, 3.2% active. AID 504652; in the data active = activity change below about -30%; also: % is scaled to controls: 0 for no effect and ±100 for the full control effect
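Compound effects on dopamine-evoked calcium signalling were measured in tetracycline-induced HEK293 Trex D1 cells. Dopamine at EC80 followed a 180 s compound pre-read, and fluorescence was tracked kinetically for 180 s more.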
D1 ag: activates the human D1 dopamine receptor; P21728; HEK293 T-REx D1 cells, calcium flux, agonist mode; activation, % at 2 µM; 360,000 tested, 1% active; AID 504660; also: 0% is about no effect
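Agonism was scored from calcium flux recorded over 180 s (1 read/s) after pintool compound addition, following a 10-cycle baseline. Cells were inducible force-coupled HEK293 TREx D1, plated overnight at 30 C and loaded with no-wash calcium dye.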
TRHR agonist: TRH receptor (human) agonism; AID 493084; 360,000 tested, 0.18% active; P34981; activation, % at 2 µM; TRHR cells, calcium flux fluo-8, FDSS agonist mode; also: 0% is about no effect
Target sequence (P34981 whole entry, looked up): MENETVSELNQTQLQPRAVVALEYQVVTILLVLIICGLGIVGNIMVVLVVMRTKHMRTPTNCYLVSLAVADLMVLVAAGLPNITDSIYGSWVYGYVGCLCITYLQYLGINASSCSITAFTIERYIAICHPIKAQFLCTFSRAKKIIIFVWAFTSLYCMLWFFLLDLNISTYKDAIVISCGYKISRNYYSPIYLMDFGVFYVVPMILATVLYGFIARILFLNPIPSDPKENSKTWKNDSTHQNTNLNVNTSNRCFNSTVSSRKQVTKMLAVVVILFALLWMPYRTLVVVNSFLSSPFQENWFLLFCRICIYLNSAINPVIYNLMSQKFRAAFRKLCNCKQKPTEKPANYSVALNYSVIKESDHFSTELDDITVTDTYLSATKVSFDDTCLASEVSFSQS
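In this calcium-flux screen, cells bearing human TRHR are dye-loaded with fluo-8, baselined for 10 cycles, then exposed to library compounds; positive kinetic calcium responses during the agonist phase mark hits, with TRH as control.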
Glioma ERSR ind: inducers of ER stress response in human glioma cells | U87-MG GRP78 promoter luciferase reporter, 16 h | Potency, µM, for the others: top-dose activation, hits mostly activators | 420,000 tested, 0.02% active | AID 602332; active = well fitted activation curve with a large enough effect; also: potency is read from the fitted curve at half-maximal effect; series mostly up to about 76 µM; % of control where 0% means no effect; nearly all actives have a fitted effect of over 35% in size
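ERSR induction read as luciferase luminescence (Bright-Glo, 10 min at room temperature) in stably transfected human U87-MG glioma cells exposed to compounds for 16 h, using GRP78 as sensor.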
TRHR enhancer: allosteric enhancers of human TRH receptor. 360,000 tested, 0.66% active. TRHR cells, fluo-8 calcium fluorescence, EC20 TRH enhancement. enhancement, % at 2 µM; in the data active = enhancement above about 30%; also: 0% is about no effect
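Enhancer read-out: after compound pinning and an initial kinetic agonist-mode read, an EC20 of TRH (10 nM final) was injected and fluo-8 calcium signal (Ex 480/Em 530) followed at 1 s/cycle for 100 cycles in TRHR-expressing cells.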
D1 PAM: human D1 dopamine receptor positive modulation. 360,000 tested, 0.036% active. AID 504651. potentiation, % at 10 µM. HEK293 TREx D1 cells, calcium flux, dopamine EC20 potentiation. P21728; in the data active = potentiation above about 30%; also: 0% is about no effect
Starred values were filed as active, the others as inactive; u = inconclusive; x = not tested or not shown. Only some compounds are listed: those with a hit (about 4% of all), similar ones and a draw of the others. Rule as the data show it, unless noted: active = activation above about 30%; inactive = the rest.

SMILES | D1 antag | D1 ag | TRHR agonist | Glioma ERSR ind | TRHR enhancer | D1 PAM
CC1CCC(NC(=O)CN2CCN(S(=O)(=O)c3cccs3)CC2)CC1 (configuration not stated) | -2 | 0 | 0 | -4% | 4 | -3
COc1ccc(S(=O)(=O)N2CCCCC2)cc1NC(=O)CCNC(=O)c1ccccc1Cl | -70* | 1 | -1 | 1% | -8 | -3
CC1=NN(C(=O)c2ccc(C)o2)C(O)(c2ccccc2)C1 (configuration not stated) | 8 | 0 | 0 | 2% | 1 | 2
O=c1[nH]c(SCc2c(Cl)cccc2Cl)nc2ccccc12 | 13 | 3 | 0 | -7% | -4 | -5
Cc1ccc(OCCCn2ccnc2)c(Br)c1 | -68* | 5 | 0 | 1% | 7 | -7
O=C1S/C(=C\c2ccc(N3CCOCC3)o2)C(=O)N1Cc1c(F)cccc1Cl | 27 | 62* | 27 | -3% | -6 | -14
Cc1ccccc1CNC(=O)C1CCCCN1S(=O)(=O)c1ccc(F)cc1 (configuration not stated) | -32* | 0 | -1 | 0% | -1 | -6
CCOC(=O)c1sc(NC(=O)/C=C/c2cnn(CC)c2C)c(C(=O)OCC)c1C | -60* | 7 | 0 | 0% | 6 | -4
Cc1ccc(C)n1-c1nnc(N2CCCC(C(=O)NCc3cccc(Br)c3)C2)s1 (configuration not stated) | 2 | 0 | -1 | -2% | 15 | 0
Cc1ccccc1N(CC(=O)NCc1ccco1)C(=O)CCC(=O)Nc1nccs1 | -32* | 3 | 0 | -3% | -1 | -3
O=C(CCCCCn1c(=O)[nH]c2ccccc2c1=O)N1CCN(c2cccc(C(F)(F)F)c2)CC1 | 8 | 1 | 0 | -2% | 7 | -1
COCCOC(=O)C1=C(C)NC(=O)NC1c1c(F)cccc1Cl (configuration not stated) | -5 | 5 | 0 | -3% | 2 | -4
CC(=O)COc1ccc2cc(-c3ccccc3)c(=O)oc2c1 | -13 | 9 | 0 | -4% | -7 | -3
CCN(CCCNC(=O)c1cc2cc3ccc(C)cc3nc2s1)c1ccccc1 | -14 | 1 | 0 | 2% | 1 | -2
CCCNS(=O)(=O)c1ccc(CCC(=O)Nc2ccc3c(c2)OCO3)cc1 | -4 | 2 | -1 | -5% | 0 | 2
COc1ccccc1CNS(=O)(=O)c1cc(-c2cc(C)no2)ccc1C(C)C | -38* | 18 | -1 | -6% | 4 | -6
Cc1ccc(C(=O)N2CCC(C(=O)c3ccc(F)cc3)CC2)cc1 | x | x | x | 5% | x | x
Cc1cccc(C)c1NC(=O)C(=O)NCCCN1CCOCC1 | 3 | 5 | 0 | -4% | -1 | -6
NS(=O)(=O)c1ccc(NC(=O)c2cccc(Cl)c2)cc1 | -14 | 3 | 0 | 8% | 1 | -2
COC(=O)/C(=C\c1ccc([N+](=O)[O-])o1)NC(=O)c1ccccc1 | -20 | 0 | 1 | -2% | 3 | 5
OCC1(Cc2cccc(C(F)(F)F)c2)CCN(Cc2cc(F)cc(F)c2)CC1 | 8 | 0 | 2 | -5% | -6 | 5
COc1ccc(Nc2ncnc3c2cnn3-c2cc(Cl)ccc2C)cc1OC | -6 | -4 | -1 | 1% | 0 | -3
CN(C)S(=O)(=O)c1cccc(NC(=O)COC(=O)c2ccc3c(c2)OCO3)c1 | -6 | 3 | -1 | -1% | 4 | -1
Cn1c(=O)[nH]c(=O)c2c1nc(SCC(O)CO)n2Cc1ccccc1Cl (configuration not stated) | -64* | 1 | 0 | -3% | 5 | -3
CC(=O)c1cccc(NC(=O)Nc2nc(C)cc(C)n2)c1 | 6 | 1 | -1 | 3% | 33* | -5
SMILES | D1 antag | D1 ag | TRHR agonist | Glioma ERSR ind | TRHR enhancer | D1 PAM
COC(=O)c1ccc(C)c(NC(=O)CSc2nnc3ccccn23)c1 | 1 | 0 | 0 | -2% | 8 | 3
CCc1ccc(NC(=O)C(CC)c2ccccc2)cc1 (configuration not stated) | 3 | 41* | 12 | -1% | -9 | 14
COc1ccccc1OCCCCn1c(C2CC(=O)N(c3ccccc3Cl)C2)nc2ccccc21 (configuration not stated) | 3 | 37* | 1 | -1% | -8 | -2
O=C(Nc1cccc(C(=O)N2CCCCC2)c1)c1ccc(Cl)cc1 | 8 | 1 | 0 | 3% | 18 | 4
COc1ccc(N2CCN(CC(O)COCc3ccccc3)CC2)cc1 (configuration not stated) | 8 | 4 | 0 | -4% | 7 | -1
C=CCc1c(C)nc2c(-c3ccccc3)cnn2c1N1CCOCC1 | -32* | 1 | -1 | u | -6 | -8
COc1ccc(NC(=O)CN(C)S(=O)(=O)c2ccc3c(c2)CCCN3C(C)=O)cc1Cl | -23 | 6 | -1 | -2% | 0 | -1
CC(=O)Cc1nsc(NC(=O)c2ccc(F)cc2)n1 | -80* | 0 | 0 | 1% | -3 | -4
Cc1ccc(S(=O)(=O)N2CCOCC2)cc1NC(=O)c1cc([N+](=O)[O-])ccc1N1CCOCC1 | -69* | -2 | 0 | -5% | -1 | 0
COc1ccccc1NS(=O)(=O)c1ccc(N/N=C/c2c(C)nn(-c3ccccc3)c2N2CCCC2)c([N+](=O)[O-])c1 | 18 | 1 | 0 | -5% | 0 | -1
CCCN(CC(=O)Nc1ccccc1C)C(=O)c1ccc(COc2ccccc2)cc1 | -42* | 11 | 0 | -2% | 3 | -1
COc1ccc(NC(=O)CC2C(=O)N(c3cccc(OC)c3)C(=O)N2Cc2cccnc2)cc1 (configuration not stated) | -65* | 0 | 0 | -2% | 4 | 2
COCCCN(C(=O)c1ccco1)c1nc(-c2cc(OC)ccc2OC)cs1 | -41* | 6 | 0 | -2% | -1 | 5
CCOC(=O)c1sc2ccccc2c1S(=O)(=O)Nc1ccc(C(C)=O)cc1 | -13 | -1 | 0 | 2% | 3 | -2
COC(=O)c1ccc(NS(=O)(=O)c2ccccc2)o1 | -33* | 5 | 2 | 1% | 4 | -6
Cn1c(=O)c2c(ncn2CC(=O)N/N=C/c2ccco2)n(C)c1=O | -5 | 1 | -1 | 3% | -6 | -1
COc1ccc(NC(=O)c2sc(=S)[nH]c2N)cc1 | 7 | 1 | -1 | -3% | 3 | -1
Cc1cccc(-n2cc(-c3ccccc3)c3c(=O)[nH]cnc32)c1 | -45* | -1 | -1 | 0% | 3 | -8
CC(C)(c1ccccc1)c1ccc(OCCn2cnc3ccccc3c2=O)cc1 | 5 | 33* | 9 | -1% | 2 | 6
CC(C)CCN(CC(=O)NC1CCCC1)C(=O)C(=O)Nc1ccc2c(c1)OCCO2 | -7 | 4 | 0 | -3% | 4 | -4
